Source: PubChem BioAssay
Nrf2 ARE act: qHTS of Nrf2 Activators; AREc32 ARE-luciferase reporter (MCF7-derived line), luminescence, 24 h; Potency, µM (series often up to 46.1 µM), without a hit: top-dose activation, hits mostly activators; 410,000 compounds, 0.31% hits; AID 624171, 2012; note: potency is the fitted concentration of half-maximal effect; % of control where 0% means no effect; nearly all actives have a fitted effect of over 65% in size
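Cells of the AREc32 ARE-luciferase line are plated in OPTI-MEM containing 5% FBS and left overnight at 37 deg C. Compounds are pinned in, incubation continues 24 hr, and firefly luciferase signal is then measured.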
Nrf2 block: Nrf2 qHTS screen for inhibitors | A549 ARE-Fluc reporter, luciferase luminescence, 18-24 h | Potency, µM (highest dose often 46 µM), for inactives: at the top dose activity change, negative = inhibition, actives largely listed as inhibitors | 360,000 compounds, 2.1% hits; note: potency is the fitted concentration of half-maximal effect; % is set by controls: 0 for no effect and ±100 for the full control effect; nearly all actives have a fitted effect of over 60% in size
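In this cell-based qHTS, ARE-driven firefly luciferase in A549 cells reports Nrf2 activity; the luminescent signal after BugLite lysis is the measured value, with a prior CellTiter-Fluor read for cell health.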
miR-21 reporter: qHTS Assay for Modulators of miRNAs and/orActivators of miR-21 | HeLa miR-21 FLuc reporter, luciferase, 48 h | Potency, µM (titrated, usually from 38.3 µM), inactives show top-dose activity change, positive = activation, hits mostly activators | 340,000 tested, under 10 active;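 note: % of control where 0% means no effect; miR-21 action dims this reporter so a rising signal means less miR-21 action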
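HeLa miR-21-FLuc reporter line, endogenous miR-21; 2000 cells/well in DMEM/10% FBS; compound titration up to ~40uM final, 48 h, 37 degree Celsius; luciferase detection reagent, 15 min lysis, CCD luminescence.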
A549 tox: Nrf2 qHTS screen for inhibitors: counterscreen for cytotoxicity | Potency, µM (highest dose often 46 µM), inactives show at the top dose activity change, negative = cytotoxicity, hits mostly inhibitors | A549 ARE-Fluc cells, CellTiter-Fluor viability, 18-24 h | 390,000 compounds, 0.16% hits; note: potency is the fitted concentration of half-maximal effect; % is set by controls: 0 for no effect and ±100 for the full control effect
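Cytotoxicity counterscreen: CellTiter-Fluor fluorescence was measured in A549 ARE_Fluc cells after 18-24 h of compound exposure in a concentration series. The subsequent BugLite luminescent read reports ARE-luciferase activity.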
Mito fusion yeast: qHTS Assay for Small Molecule Inhibitors of Mitochondrial Division or Activators of Mitochondrial Fusion. S. cerevisiae fusion-defective mutant growth rescue, CellTiterGlo 48 h. Potency, µM (top dose mostly 46.1 µM), for the others: top-dose growth rescue (activation), usual class: activators. 320,000 compounds, 0.23% hits; note: potency is the fitted concentration of half-maximal effect; % of control where 0% means no effect; nearly all actives have a fitted effect of over 45% in size
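Yeast fusion mutant, YPEG (non-fermentable carbon), compound, 48 h at 37C non-permissive; CellTiterGlo added, 10 min RT, luminescence read. Rescued growth = division inhibition.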
* marks the source's active call; other numbers are inactive results; ? = inconclusive; · = not tested or not shown; [ ] = dose if it differs, or a comment. This is a sample that favours compounds with a hit; in the whole collection about 2.3% have one here. Calls come from the whole dose curve; as a rule, active = well fitted curve in the direction sought with a large enough effect; inconclusive = small, poorly fitted or top-dose-only effect, or another doubt; inactive = no such curve, though single readings can be large; an effect the other way counts as inactive or inconclusive.

SMILES	Nrf2 ARE act	Nrf2 block	miR-21 reporter	A549 tox	Mito fusion yeast
CCc1ccc2oc(-c3cc(N=Cc4cccc(OC)c4O)ccc3O)nc2c1	10µM*	?	-72%	-11%	-34%
COc1cc2c(OC(C)=O)c3c(c(-c4ccc5c(c4)OCO5)c2cc1OC)C(=O)OC3	17%	?	22%	?	4%
Cc1ccc(NC(=S)N2CCN(Cc3ccc4c(c3)OCO4)CC2)c(C)c1	-1%	?	·	12%	·
CCCC(=O)NC(=S)Nc1ccc(S(=O)(=O)Nc2ccc(OCC)cc2)cc1	3%	7.3µM*	24%	18µM*	16µM*
CCOC(=O)c1ccc(NS(=O)(=O)c2cc(-c3onc(C)c3C)ccc2C)cc1	1%	21µM*	-15%	-9%	·
CC(C)Cc1ccc(S(=O)(=O)NCc2nc3cccnc3n2Cc2ccccc2)cc1	5%	·	9%	0%	·
Oc1ccc(N=Nc2ccc3c(c2)OCCO3)c2ncccc12	11%	18µM*	8%	?	10%
COc1ccc(CN(Cc2ccccc2)C(=O)C2CC2)cc1COc1ccc(NC(C)=O)cc1	·	21µM*	·	-10%	·
COc1cccc2sc(N3CCN(C(=O)CS(=O)(=O)c4ccc(Cl)cc4)CC3)nc12	4%	·	24%	-2%	·
CCN1C(=O)/C(=C\C=C2/C=CC=CN2CC)SC1=S	0%	?	-9%	15µM*	-2%
C=C(C)CNC(=S)N/N=C/c1ccco1	11µM*	9%	-9%	-1%	-11%
CC(=O)c1c(C)[nH]c(C(=O)Nc2cccc(C(F)(F)F)c2)c1C	5%	21µM*	3%	?	-1%
CCOC(=O)C(C)N1C(=O)S/C(=C/c2ccc3c(c2)n(C)c(=O)n3C)C1=O (stereo unspecified)	?	21µM*	2%	-6%	8%
COc1ccc(CNC(=O)C(=O)Nc2ccc(OC)cc2OC)cc1	0%	7%	-8%	1%	·
Cn1nnnc1Sc1ncnc2scc(-c3cccc(Cl)c3)c12	·	23µM*	·	-18%	·
O=C(CN1CCOCC1)Nc1nc(-c2ccccc2)cs1	4%	16%	-3%	1%	1%
CCn1ccc2cc(S(=O)(=O)N3CCC(C(=O)NCc4ccc(OC)cc4)CC3)ccc21	4%	·	1%	7%	·
Cc1ccccc1C(=O)NC(=S)Nc1ccc(S(=O)(=O)N2CCOCC2)cc1	-1%	13µM*	-3%	3%	24%
Nc1nc(SC2c3cccc4cccc(c34)C2NS(=O)(=O)c2ccccc2)n[nH]1 (stereo unspecified)	3%	10%	-1%	-4%	-15%
Cc1cc(C(F)(F)F)n2nc(-c3ccc(Br)cc3)cc2n1	?	18%	0%	2%	·
Cc1ccc(SC2=NS(=O)(=O)c3ccccc32)c(C)c1	·	0%	·	2%	·
Cc1cc(C)cc(NC(=O)Cc2csc(COc3cccc(C)c3)n2)c1	-1%	9%	-10%	5%	·
CCS(=O)(=O)c1c(Nc2cc(C)ccc2C)sc(C(=O)c2ccccc2)c1N	1%	23µM*	?	-29%	·
CCC(C(=O)NCCC(C)C)n1ccc2cc(S(=O)(=O)N3CCCCC3)ccc21 (stereo unspecified)	0%	13µM*	29%	-19%	-4%
O=S(=O)(c1ccc(C(F)(F)F)cc1)N1CCN(c2nc(-c3ccccc3)nc3ccccc23)CC1	·	0%	·	2%	·
SMILES	Nrf2 ARE act	Nrf2 block	miR-21 reporter	A549 tox	Mito fusion yeast
Cc1cccc(N2CCN(C(=O)c3ccc4c(c3)N(Cc3ccccc3F)C(=O)c3ccccc3S4=O)CC2C)c1 (stereo unspecified)	0%	?	28%	?	·
CC(=O)c1ccc(-c2ccc(C3C4C=CCCC4(C)C(=O)N3Cc3ccccc3)c(F)c2)cc1 (stereo unspecified)	·	?	·	-15%	·
Cc1cccc(C(=O)Nc2nc3nc(-c4ccccc4)cc(=O)n3[nH]2)c1	-1%	9%	-10%	-1%	·
N#Cc1c(N)nc(N)nc1Nc1ccc(Br)cc1	13µM*	?	-46%	-6%	-45%
C=CCC[C@@H](Cc1ccc(F)cc1)C(=O)OC[C@@H](NC(=O)[C@H](CC=C)CC(=O)N(CCO)Cc1ccccc1)c1ccccc1	0%	?	·	?	·
CCN1C(=O)/C(=C2/C=Cc3cc(C)ccc3N2CC)N(C)C1=S	0%	?	-4%	23µM*	-11%
Cc1nc([N+](=O)[O-])c(Br)n1CC(=O)c1ccc(F)cc1	30%	-30%	16%	-15%	-4%
CC(=O)NCCNC(=O)c1ccc2c(=O)n(CCc3ccccc3)c(=O)[nH]c2c1	-1%	5%[9.27 µM]	-14%	1%	·
C=CCc1cccc(C=Nc2c[nH]c(=O)[nH]c2=O)c1O	0%	-19%	-3%	-16%	1%
CCOc1ccc(NC(=O)CSc2oc(-c3ccccc3)nc2S(=O)(=O)c2ccc(Cl)cc2)cc1	1%	7%[9.27 µM]	15%	7%	·
O=C(O)/C=C/c1cc(F)c(S(=O)(=O)N2CCN(S(=O)(=O)c3ccc4c(c3)OCCO4)CC2)cc1F	·	6%	·	2%	·
CCOC(=O)Cc1ccc(NC(=O)Nc2nnc(N3CCCCC3C)s2)cc1 (stereo unspecified)	0%	21µM*	?	?	·
O=C(CNC(=O)c1ccncc1)OC(C(=O)Nc1cc(C(F)(F)F)ccc1Cl)c1ccccc1 (stereo unspecified)	·	?	·	16%	·
COc1ccc(/C=C2\SC(=S)N(CCC(=O)NCCCN3CCOCC3)C2=O)cc1	12%	?	1%	12µM*	3%
CC(C)CCn1c(NCCc2ccccc2)nc2c1c(=O)n(C)c(=O)n2C	1%	?	?	1%	18µM*
O=C1Cc2ccccc2Sc2ccc(O)cc21	6%	27%	-16%	3%	14µM*
CN1C(=O)C(C)(C)c2cc(S(=O)(=O)NCc3ccc(C(=O)Nc4ccc(Cl)cc4)cc3)ccc21	5%	18µM*	?	-15%	·
Cc1ccc2nc(N3CCN(c4cccc(Cl)c4)CC3)c(-n3nc(C)cc3C)nc2c1	0%	11%	-1%	-3%	·
Cc1cccc(NC(=O)CCc2c(C)nc3c(c(C)nn3C(C)(C)C)c2C)c1C	0%	18µM*	?	-9%	·
CCCn1nc(NC(=O)c2cccs2)c2cc3ccc(C)cc3nc21	6%	?	8%	?	-7%
COc1cc(NC(=O)CSc2nc(-c3ccc(C(C)C)cc3)no2)cc(OC)c1	-1%	?	8%	-1%	·
CCn1cc(C(=O)N(C)Cc2ccccc2)c(=O)c2cc(S(=O)(=O)N3CCCCC3)ccc21	0%	-3%	-11%	11%	·
